# Data taken from the supplement of paper PMC9135407.
# Where “and” joins values, the source holds several entries; their conditions need not be identical. Equal entries are not always repeated. Structures can show the parent of a compound that is named as a salt. In all, about 5,800 compounds went through this assay and about 620 (11%) showed activity. This is one part of a sample in which actives are shown more often than they occur. A number with no mark means an inactive call.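 The calls were made as follows: active = score above a cut-off or among the top three wells of a plate; in these data no inactive exceeds 0.85.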
# System: primary human hepatic stellate cells (donor 1)
# Test: scaled lipid accumulation score (0 = DMSO-like, 1 = nortriptyline-like); higher = stronger HSC inactivation (lipid re-accumulation), active = hit call of the paper
# Settings: 48 h
# [1] = library stock concentration: 10 mM
# [2] = library stock concentration: 80 uM
# [3] = library stock concentration: 400 uM
# [4] = library stock concentration: 2 mM
# [5] = library stock concentration: 1 mM
# [6] = library stock concentration: 3.33 mM
smiles,measurement,setting,value
C[N+](C)(C)CCOP(=O)(O)OP(=O)([O-])OC[C@H]1O[C@@H](n2ccc(N)nc2=O)[C@H](O)[C@@H]1O [Cytidine 5'-diphosphocholine sodium salt hydrate],scaled lipid accumulation score,[1],≤ -0.07
C[N+](C)(C)CCOP(=O)(O)OP(=O)([O-])OC[C@H]1O[C@@H](n2ccc(N)nc2=O)[C@H](O)[C@@H]1O [Citicoline],scaled lipid accumulation score,[1],≤ -0.027
CO[C@H]1C=C[C@@]23c4cc5c(cc4CN(C[C@@H]2O)[C@H]3C1)OCO5 [Crinamine],scaled lipid accumulation score,[1],0.74
Cc1ccc(Nc2cc(-c3cccc(N4C(=O)c5ccccc5C4=O)c3)ncn2)cc1NS(C)(=O)=O,scaled lipid accumulation score,[2],0.083
same,scaled lipid accumulation score,[3],≤ -0.016
same,scaled lipid accumulation score,[4],≤ -0.016
same,scaled lipid accumulation score,[1],0.08
CCCCCC(O)/C=C/C1C(O)CC(O)C1CCCCC(CC(=O)O)OC (stereo not drawn) [3-methoxy Prostaglandin F1.alpha.],scaled lipid accumulation score,[5],≤ 0
CCCCCCCCCCCCCCC(=O)N[C@H]1CCOC1=O [N-pentadecanoyl-L-Homoserine lactone],scaled lipid accumulation score,[5],≤ 0
c1ccc2c(c1)CCC[C@H]2Nc1nc2ccccc2[nH]1 [NS8593 hydrochloride],scaled lipid accumulation score,[1],0.362
CCCCNC(=O)NS(=O)(=O)c1ccc(CO)cc1 [4-hydroxy Tolbutamide],scaled lipid accumulation score,[5],0.012
COc1ccc(NS(=O)(=O)c2sc3ccc(Cl)cc3c2C)cc1N1CCNCC1 [listing 1 of 2 here],scaled lipid accumulation score,[6],0.383
COc1ccc(NS(=O)(=O)c2sc3ccc(Cl)cc3c2C)cc1N1CCNCC1 [listing 2 of 2 here],scaled lipid accumulation score,[1],1.31 (active)
COc1ccc(NS(=O)(=O)c2ccc(I)cc2)cc1N1CCN(C)CC1,scaled lipid accumulation score,[1],0.604
CCCCCCCCCCCCCCCCCCCCCC(=O)NCCO [Docosanoyl Ethanolamide],scaled lipid accumulation score,[5],≤ 0
COc1ccc2c(c1)CCC1C2CCC2(C)C(NCCCCCCN3C(=O)C=CC3=O)CCC12 (configuration not stated),scaled lipid accumulation score,[5],≤ 0
same,scaled lipid accumulation score,[1],0.397
C[C@]12CC[C@@H]3c4ccc(OC(=O)c5ccccc5)cc4CC[C@H]3[C@@H]1CC[C@@H]2O [Estradiol Benzoate],scaled lipid accumulation score,[6],≤ 0
same,scaled lipid accumulation score,[1],0.155
C[C@]12CC[C@@H]3c4ccc(OC(=O)c5ccccc5)cc4CC[C@H]3[C@@H]1CC[C@@H]2O [Estradiol benzoate],scaled lipid accumulation score,library stock concentration: 5.3 mM,≤ 0
COc1ccc2c(c1)CCC1C2CC[C@@]2(C)C1CC[C@@H]2NCCCCCCN1C(=O)CCC1=O (some centres not stated),scaled lipid accumulation score,[1],0.875 (active)
CN1c2cc(O)c(N=NC(N)=O)cc2CC1S(=O)(=O)O (configuration not stated) [Carbazochrome sodium sulfonate (AC-17)],scaled lipid accumulation score,[6],≤ 0
same,scaled lipid accumulation score,[1],≤ 0
c1ccc(CNc2nc(NCc3ccccc3)c3ccccc3n2)cc1,scaled lipid accumulation score,[6],0.706
same,scaled lipid accumulation score,[1],0.074
CC(=O)NCCCCCC(=O)O [Acexamic acid],scaled lipid accumulation score,[1],0.236
CC(C)CCOc1ccc(NC(=S)Nc2ccc(OCCC(C)C)cc2)cc1 [Thiocarlide],scaled lipid accumulation score,[5],≤ 0
CN1C(=O)CC[C@H]1c1cccnc1 [Cotinine (-)],scaled lipid accumulation score,,≤ 0
CN1C(=O)CC[C@H]1c1cccnc1 [Cotinine],scaled lipid accumulation score,[1],≤ 0
same,scaled lipid accumulation score,library stock concentration: 11.3 mM,≤ -0.001
CN1C(=O)CC[C@H]1c1cccnc1 [(-)-Cotinine],scaled lipid accumulation score,[1],≤ 0 and 0.057
O=c1ccc2cc(O)c(O)cc2o1 [Esculetin],scaled lipid accumulation score,,≤ 0
same,scaled lipid accumulation score,[1],≤ 0
O=c1ccc2ccccc2o1 [Coumarin],scaled lipid accumulation score,[6],≤ 0
same,scaled lipid accumulation score,[1],≤ 0 and 0.012
"O=Nc1ccc2oc(=O)ccc2c1 [6-Nitroso-1,2-benzopyrone]",scaled lipid accumulation score,[1],0.9 (active)
CC(C)n1c(/C=C/C(O)CC(O)CC(=O)O)c(-c2ccc(F)cc2)c2ccccc21 (configuration not stated) [Fluvastatin sodium salt],scaled lipid accumulation score,,0.403
CC(C)n1c(/C=C/C(O)CC(O)CC(=O)O)c(-c2ccc(F)cc2)c2ccccc21 (configuration not stated) [fluvastatin],scaled lipid accumulation score,[1],0.549
CC(C)n1c(/C=C/C(O)CC(O)CC(=O)O)c(-c2ccc(F)cc2)c2ccccc21 (configuration not stated) [Fluvastatin Sodium],scaled lipid accumulation score,[6],0.188
same,scaled lipid accumulation score,[1],0.219
COc1cc(C)c(Cc2cnc(N)nc2N)cc1OC,scaled lipid accumulation score,[1],≤ 0
O=C(OCC(O)CO)c1ccccc1Nc1ccnc2cc(Cl)ccc12 (configuration not stated) [Glafenine hydrochloride],scaled lipid accumulation score,,≤ 0
Clc1ccc2c(N3CCN(CCCN4CCN(c5ccnc6cc(Cl)ccc56)CC4)CC3)ccnc2c1 [Piperaquine tetraphosphate tetrahydrate],scaled lipid accumulation score,[1],0.316
CCN(CC)CCCC(C)Nc1ccnc2cc(Cl)ccc12 (configuration not stated) [Chloroquine phosphate],scaled lipid accumulation score,library stock concentration: 6.3 mM,0.285
O=C(OCC(O)CO)c1ccccc1Nc1ccnc2cc(Cl)ccc12 (configuration not stated) [Glafenine],scaled lipid accumulation score,[1],≤ 0
CCN(CC)Cc1cc(Nc2ccnc3cc(Cl)ccc23)ccc1O.Cl.Cl.O.O [Amodiaquin dihydrochloride dihydrate],scaled lipid accumulation score,,1.22 (active)
CCN(CCO)CCCC(C)Nc1ccnc2cc(Cl)ccc12 (configuration not stated) [Hydroxychloroquine sulfate],scaled lipid accumulation score,[1],0.161
CCN(CC)CCCC(C)Nc1ccnc2cc(Cl)ccc12 (configuration not stated) [Chloroquine diphosphate],scaled lipid accumulation score,,0.679
same,scaled lipid accumulation score,[1],≤ 0 and 0.428
Cc1nc2cc3nc(-c4cccs4)cnc3cc2n1C,scaled lipid accumulation score,[6],≤ 0
Cc1csc(-c2nnc(Nc3ccc(Oc4ncccc4-c4ccnc(N)n4)cc3)c3ccccc23)c1,scaled lipid accumulation score,[6],≤ 0
same,scaled lipid accumulation score,[1],≤ 0
CCCCCCCCCCCCCCCCC/C=C/C(=O)O [.DELTA.2-trans Eicosenoic Acid],scaled lipid accumulation score,[5],≤ 0
O=c1oc(-c2ccc(C(F)(F)F)cc2)nn1Cc1cc(Cl)ccc1O,scaled lipid accumulation score,[1],0.172
Cc1oncc1C(=O)Nc1ccc(C(F)(F)F)cc1 [Leflunomide],scaled lipid accumulation score,,≤ 0
same,scaled lipid accumulation score,[2],0.045
same,scaled lipid accumulation score,[3],≤ 0
same,scaled lipid accumulation score,[4],≤ 0
same,scaled lipid accumulation score,[6],≤ 0
O=C(Nc1ccc([N+](=O)[O-])cc1Cl)c1cc(Cl)ccc1O [Niclosamide] [listing 1 of 2 here],scaled lipid accumulation score,,0.776
O=C(Nc1cc(C(F)(F)F)cc(C(F)(F)F)c1)c1cc(Cl)ccc1O [IKK-2 Inhibitor V],scaled lipid accumulation score,[6],≤ 0
O=C(Nc1ccc([N+](=O)[O-])cc1Cl)c1cc(Cl)ccc1O [Niclosamide] [listing 2 of 2 here],scaled lipid accumulation score,library stock concentration: 6.1 mM,1.15 (active)
same,scaled lipid accumulation score,[1],1.08 (active)
O=C(Nc1ccccc1)c1cc([N+](=O)[O-])ccc1Cl,scaled lipid accumulation score,[5],≤ 0
same,scaled lipid accumulation score,[6],0.023
same,scaled lipid accumulation score,[1],≤ 0 and 0.358 and 0.105
O=C(Nc1cc(C(F)(F)F)cc(C(F)(F)F)c1)c1cc(Cl)ccc1O [listing 1 of 3 here],scaled lipid accumulation score,[1],1.1 (active)
O=C(Nc1cc(C(F)(F)F)cc(C(F)(F)F)c1)c1cc(Cl)ccc1O [listing 2 of 3 here],scaled lipid accumulation score,[1],1.61 (active)
O=C(Nc1cc(C(F)(F)F)cc(C(F)(F)F)c1)c1cc(Cl)ccc1O [listing 3 of 3 here],scaled lipid accumulation score,[6],0.722
O=C(Nc1ccccc1)c1ccccc1O [Salicylanilide],scaled lipid accumulation score,[6],≤ 0
same,scaled lipid accumulation score,library stock concentration: 9.4 mM,0.019
same,scaled lipid accumulation score,[1],0.041
